DRD3 antagonist = qHTS of D3 Dopamine Receptor Antagonist: qHTS | max response, negative = inhibition, % | D3R cells, DiscoveRx beta-arrestin luminescence, antagonist mode; active compounds read low | 360,000 tested, 2.5% active; in the data active means max response below about -50%; inconclusive means no clear call, values can overlap the other calls; further: on the % scale 0 is the no-effect control and ±100 the full control effect
Target sequence (P35462 whole entry, looked up): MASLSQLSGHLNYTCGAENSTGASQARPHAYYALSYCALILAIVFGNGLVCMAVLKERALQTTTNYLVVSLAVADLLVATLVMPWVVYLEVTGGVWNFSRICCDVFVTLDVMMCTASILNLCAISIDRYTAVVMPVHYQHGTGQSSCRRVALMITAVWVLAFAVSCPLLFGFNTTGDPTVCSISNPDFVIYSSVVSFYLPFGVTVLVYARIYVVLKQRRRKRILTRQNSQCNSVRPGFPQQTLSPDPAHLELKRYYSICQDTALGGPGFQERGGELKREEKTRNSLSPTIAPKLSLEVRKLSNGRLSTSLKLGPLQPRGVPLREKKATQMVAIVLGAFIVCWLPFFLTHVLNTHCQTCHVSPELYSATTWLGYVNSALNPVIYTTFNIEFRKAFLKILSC
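Cells expressing the human receptor were seeded at 1500 cells/well, incubated overnight at 37 degrees C in 5% CO2, then exposed to library compounds with dopamine controls for 90 minutes at 37 degrees C before luminescent detection.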
DT40 TDP1 CPT = qHTS for Inhibitors of human tyrosyl-DNA phosphodiesterase 1 (TDP1): qHTS in cells in presence of CPT; chicken DT40 Tdp1-/-;hTDP1 cells + 20 nM CPT, ATP luminescence, 48 h; Potency, µM (series often up to 46.2 µM), for inactives: at the highest dose activity change, negative = growth inhibition, actives largely listed as inhibitors; 420,000 tested, 12% active; AID 686979, 2013; further: potency means the concentration at half of the fitted maximal effect; on the % scale 0 is the no-effect control and ±100 the full control effect; nearly all actives have a fitted effect of over 55% in size
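Chicken DT40 Tdp1-/- cells complemented with human TDP1, 400 cells/well, exposed to compounds plus 20 nM camptothecin for at least 48 h at 37 C; viability read as ATP content by CellTiter-Glo luminescence.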
ClpP mod = qHTS Assay for Activators of ClpP | 340,000 tested, 1.9% active | purified B. subtilis ClpP, FRET peptide cleavage, 20 min | ATP-dependent Clp protease proteolytic subunit (Bacillus subtilis (strain 168)), P80244 | AID 651965, 2013 | Potency, µM (highest dose often 57.5 µM), for inactives: top-dose activity change, negative = active; active means well fitted falling curve with a large enough effect; inconclusive means small, poorly fitted or top-dose-only effect; inactive means no such curve, though single readings can be large or run the other way; further: potency means the concentration at half of the fitted maximal effect; the source files actives as falling curves though it sought activators and does not explain the sign; nearly all actives have a fitted effect of over 65% in size
Target sequence (P80244 whole entry, looked up): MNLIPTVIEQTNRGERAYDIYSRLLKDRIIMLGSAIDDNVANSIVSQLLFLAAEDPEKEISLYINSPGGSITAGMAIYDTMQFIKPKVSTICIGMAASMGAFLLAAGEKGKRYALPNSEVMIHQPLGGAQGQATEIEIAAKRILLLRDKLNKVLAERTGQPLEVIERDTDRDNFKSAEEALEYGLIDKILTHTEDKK
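ClpP 10 microg/mL final, pH 8 Tris/KCl buffer with BSA, glycerol, Tween-20; compound pinned in; FRET-FV substrate; RT 20 min; Ex320/Em430; ΔFRET vs ADEP 5.8 microM, DMSO, no enzyme.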
D3 ag = qHTS of D3 Dopamine Receptor Agonist: qHTS; max activation, %; AID 652048, 2013; 410,000 tested, 0.58% active; D3R DiscoveRx beta-arrestin cells, luminescence, 90 min; in the data active means max activation above about 30%; further: 0% is about no effect
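Agonist mode: compounds and dopamine controls were applied to plated cells for 90 min at 37 degrees C after an overnight attachment at 1500 cells/well. Luminescent read-out followed 30 - 60 minutes at room temperature with DiscoveRx detection reagent.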
DT40 TDP1 no CPT = qHTS for Inhibitors of human tyrosyl-DNA phosphodiesterase 1 (TDP1): qHTS in cells in absence of CPT | DT40 Tdp1-/- hTDP1 cells, no CPT, ATP luminescence, 48 h | Potency, µM (titrated, usually from 46.2 µM), for the others: at the highest dose activity change, negative = growth inhibition, actives largely listed as inhibitors | 420,000 tested, 15% active | AID 686978, 2013; further: potency means the concentration at half of the fitted maximal effect; on the % scale 0 is the no-effect control and ±100 the full control effect; nearly all actives have a fitted effect of over 55% in size
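Growth of hTDP1-complemented DT40 Tdp1-knockout cells is measured by ATP luminescence after at least 48 hr compound exposure at 37 °C, with DMSO substituting for the 20 nM CPT used in the parallel screen.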
IL1B secr inh = qHTS for Inhibitors of Inflammasome Signaling: IL-1-beta AlphaLISA Primary Screen | THP-1 LPS/ATP IL-1B secretion, AlphaLISA, 16 h; active compounds read low | activity change, % at 57.5 µM | 360,000 tested, 4.7% active; in the data active means activity change below about -50%; inconclusive means mostly about -30% to -49%; further: on the % scale 0 is the no-effect control and ±100 the full control effect
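Secreted IL-1B measured by AlphaLISA bead assay after 16 h compound exposure of THP-1 cells; compounds (final up to 57.5 uM) added 1 h before LPS (250 ng/mL) and ATP (1.25 mM) stimulation; lower signal means less secretion.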
An asterisk follows results filed as active; i = inactive; ? = inconclusive; . = no result shown; ! = not confirmed by another sample; [ ] = dose if it differs, or a comment. Only some compounds are listed: those with a hit (about 21% of all), similar ones and a draw of the others. Unless noted, the call rests on the fitted dose curve; in most records, active means well fitted inhibition curve with a large enough effect; inconclusive means small, poorly fitted or top-dose-only effect; inactive means flat fitted curve, though single readings scatter.

SMILES | DRD3 antagonist | DT40 TDP1 CPT | ClpP mod | D3 ag | DT40 TDP1 no CPT | IL1B secr inh
COc1cc2c(cc1OC)C(C)N(C(=O)c1c(-c3ccccc3)noc1C)CC2 (stereo not drawn) | 15 | 18µM* | 2% | -1 | 13µM* | 66
COc1ccc(CNC(=O)[C@H](C)NC(=O)C2CCN(C(=O)[C@@H](N)Cc3ccccc3)CC2)cc1 | 5 | -5% | -6% | -9 | -14% | -12
Oc1cccc(/C=C/c2ccc3cccc(O)c3n2)c1 | ? | 18µM* | 0% | 1 | 16µM* | 4
CCCc1nc2ccc([N+](=O)[O-])cc2[nH]1 | -1 | -6% | . | -4 | -21% | 31
Cc1cnc(-n2ncc(C(=O)N(C)C3CCOC3)c2-c2cccs2)nc1-c1ccc(F)cc1 (stereo not drawn) | . | 14%[9.04 µM] | . | . | -20% | .
CCOc1cc(/C=N/NC(N)=O)cc(Br)c1OCc1ccccc1 | 8 | ? | -6% | 8 | ? | 8
CCC(=O)Oc1c(C(=O)CC)cc2c(C)cc(=O)oc2c1C | -1 | ? | 468% | 18 | ? | -65*
Cc1nnsc1C(=O)N1CCCC(Nc2ccc(C(C)C)cc2)C1 (stereo not drawn) | 8 | -28% | -1% | 0 | -13% | 51
CN1c2ccccc2C(C)(C)C12CC(CCl)=NO2 (stereo not drawn) | -20 | 16µM* | -2% | -2 | 21µM* | -12
Cc1ccccc1NC(=S)Nc1ccccc1 | 11 | -6% | 2% | 0 | -18% | 17
COc1cc(/C=C2\SC(=O)N(CCNC(=O)c3c(C)noc3C)C2=O)cc(OC)c1OC | 13 | ? | . | -5 | 16µM* | ?
Cc1ccc(OCCNC(=O)CNC(=O)Cc2cccc3ccccc23)cc1 | . | -27% | -1% | . | -16% | .
CCCCCCc1cc2cc(S(=O)(=O)c3ccc(F)c(Cl)c3)c(=O)oc2cc1O | 30 | 5.8µM* | 62% | 69* | 7.3µM* | -51*
NC1=NCCCC1 | . | 3.8µM* | . | . | 2.7µM* | .
Cc1ccc(C)c(NC(=O)N2CCC(CN3CCOCC3)CC2)c1 | . | -8% | -1% | -6 | -11% | .
CC(=O)NCCc1ccc(S(=O)(=O)Nc2ccc(NC(=O)c3ccc(F)cc3)cc2)cc1 | 33 | -6% | . | 25 | -10% | 6
CCOC(=O)Nc1ccc2c(c1)N(C(=O)CN1CCN(CCO)CC1)c1ccccc1CC2 | 4 | -22% | . | -18 | -13% | -18
NS(=O)(=O)c1ccc(CCNC(=O)c2ccc(Cl)c(S(=O)(=O)NCc3ccco3)c2)cc1 | 6 | 8% | . | 2 | -1% | 24
O=c1cc(-c2ccccc2Cl)oc2ccc([N+](=O)[O-])c(O)c12 | -20 | ? | -2% | -19 | ? | 11
COc1ccc(-c2ocnc2C(=O)Nc2ccccc2N2CCCCC2)cc1 | 72 | ? | 32µM* | 3 | ? | 5
O=C(COc1ccc(Cl)cc1Br)Nc1ccccc1N1CCCC1 | 5 | 21µM* | -3% | 28 | ? | -3
CCc1nc(SCc2cc(=O)c3cc(F)ccc3[nH]2)n[nH]1 | . | -14% | -3% | -8 | ? | .
CCN(CC)C(=O)c1cc(-c2ccccc2OC)on1 | 9 | -2% | 25µM* | 2 | -11% | -6
CC(C)C[C@H]1CNC(=O)C(=O)N1C[C@@H]1CCCN1C[C@H](Cc1ccc(O)cc1)N1C[C@H](Cc2ccccc2)N(CC2CCCCC2)C(=O)C1=O | 2 | ? | 1% | -8 | ? | -59*
O=C(C[n+]1cc(Br)cc(Br)c1)c1ccc2ccccc2c1 | . | -24% | -2% | . | ? | .
SMILES | DRD3 antagonist | DT40 TDP1 CPT | ClpP mod | D3 ag | DT40 TDP1 no CPT | IL1B secr inh
C(=NN=C(NN=Cc1cccs1)NN=Cc1cccs1)c1cccs1 | 1 | 5.2µM* | . | 9 | 2.9µM* | -1
Cc1ccc(CNC(=O)c2ccc(Cn3c(SCc4ccc(F)cc4)nc4cccnc43)cc2)o1 | . | ? | 28µM* | 4 | ? | .
COc1cccc(C(=O)Nc2c(C(=O)NC(C)(C)C)oc3ccccc23)c1 | . | 18µM* | -27% | -4 | ? | .
COC(=O)c1ccc(Oc2cc(C)nc(-n3nc(C)cc3C)n2)cc1 | -82* | 0.73µM* | -2% | -28 | 0.58µM* | 48
Cc1cccc2c(=O)cc(CSc3ccccc3NC(=O)c3cccc(Cl)c3)[nH]c12 | . | ? | 0% | -16 | ? | .
Cc1ccc(N2CC(NC(=O)C(=O)c3c[nH]c4ccccc34)CC2=O)cc1 (stereo not drawn) | . | -6% | -1% | 6 | -29% | .
Cc1ccc([N+](=O)[O-])cc1NC1OC(CO)C(O)C1O (stereo not drawn) | -8 | 2% | 0% | 29 | 1% | 9
C/C(=C(/CCO)SSCC1CCCO1)N(C=O)Cc1cnc(C)nc1N (stereo not drawn) | 8 | 21µM*! | 0% | 19 | 21µM* | 9
Cc1ccc2nc(Cl)c(-c3ccccc3)cc2c1 | 2 | 28% | . | 18 | -30% | -1
Cn1c(/C(C#N)=C(\O)c2ccc([N+](=O)[O-])cc2)nc2ccccc21 | -23 | ? | 0% | -5 | 18µM* | 5
COc1ccc(NC(=O)c2ccc3c(c2)nnn3C2CCCC2)cc1Cl | . | -2% | 7% | 0 | -25% | .
CSc1cc(-c2ccccc2)n(Cc2ccc(Cl)cc2Cl)c(=O)c1C#N | 9 | 18µM* | -12% | 0 | 23µM* | 29
COc1cccc(C(=O)NCCc2sc(-c3cccc(C)c3)nc2C)c1 | . | . | 4% | 1 | . | .
Cc1cc2ccccc2n1CCNC(=O)c1ccc(Br)o1 | -5 | -28% | -11% | -13 | 29µM* | -26

Bioassay records as filed in PubChem.
